Screening data (PubChem)
HADH2 inh – HADH2 (human) dehydrogenase inhibition; Potency, µM (top dose mostly 57.1 µM), without a hit: top-dose activity change, negative = inhibition, usual class: inhibitors; 73,000 tested, 3.4% active; recombinant HADH2, NADH fluorescence, beta-hydroxybutyryl-CoA; Q99714; further: potency means the concentration at half of the fitted maximal effect; on the % scale 0 is the no-effect control and ±100 the full control effect; nearly all actives have a fitted effect of over 60% in size
Target sequence (Q99714 whole entry, looked up, one chain of several): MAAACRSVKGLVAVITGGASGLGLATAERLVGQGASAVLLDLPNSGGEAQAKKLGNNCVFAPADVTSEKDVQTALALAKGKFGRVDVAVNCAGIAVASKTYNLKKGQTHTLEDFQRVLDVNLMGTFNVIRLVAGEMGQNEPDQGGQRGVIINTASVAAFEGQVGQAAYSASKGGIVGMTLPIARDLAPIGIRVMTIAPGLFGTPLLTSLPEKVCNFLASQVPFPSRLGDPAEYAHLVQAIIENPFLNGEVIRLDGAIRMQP
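Activity measured as NADH fluorescence gain (360/450 nm), taken as the change between first and last reads of a 4-min kinetic run. Conditions: pH 9.0 Tris buffer, 20 nM E. coli-expressed His-tagged enzyme, 1 mM NAD+, 90 uM beta-hydroxybutyryl-CoA; 15-min compound preincubation.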
AID923 – qHTS Assay for Allosteric/Competitive Inhibitors of Caspase-1: Spectroscopic Profiling in AFC Spectral Region; Potency, µM (titrated, usually from 57.5 µM), for inactives: at the top dose fluorescence increase, hits mostly activators; compound fluorescence, AFC spectral region (405/520 nm); 75,000 tested, 1.1% active; further: potency means the concentration at half of the fitted maximal effect; 0% is about no effect
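Baseline compound fluorescence (AFC region, 405 nm ex/520 nm em) taken from the intercept of kinetic reads with 50 nM caspase-1 and 5 uM Ac-WEHD-AFC; normalized to an on-plate AFC standard curve; compounds titrated up to 57 uM.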
A350 fluor – compound fluoresces in the Alexa 350 spectral region; 59,000 tested, 11% active; AID 590; max dye-equivalent concentration, M; Compound autofluorescence, 340/450 nm, Alexa 350 dye-equivalents; stronger effect = higher value; in the data active means max dye-equivalent concentration above about 10 nM; inconclusive means mostly about 1.1 nM to 9.6 nM
CRE-bla Fsk – CRE-bla signaling modulation under forskolin stimulation | CHO CRE-bla reporter (cAMP response element driving beta-lactamase), forskolin EC10, beta-lactamase ratio | Potency, µM (series often up to 38.2 µM), for the others: at the highest dose activity change, negative = inhibition, hits mostly activators | 71,000 tested, 2.5% active | AID 662; active means well fitted activation curve with a large enough effect in the signal ratio, with a control signal flat, not every such curve was filed as active; inconclusive means small, poorly fitted or top-dose-only effect, or effect the other way, or a change in a side signal; the % refers to the signal ratio; further: potency means the concentration at half of the fitted maximal effect; % of control where 0% means no effect
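Forskolin analogue NKH 477 at EC10 stimulated CRE-driven beta-lactamase in CHO cells alongside compound dilution series. Beta-lactamase was measured with CCF4, excitation 405 nm, emission ratio 460/530 nm.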
4-MU autofl – compounds fluorescent in 4-MU spectral region | AID 589 | compound autofluorescence, 340/450 nm, 4-MU equivalents; stronger effect = higher value | 59,000 tested, 11% active | max dye-equivalent concentration, M; in the data active means max dye-equivalent concentration above about 10 nM; inconclusive means mostly about 1.1 nM to 9.6 nM
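Intrinsic fluorescence at 340/450 nm (ex/em) was read after 15 min at room temperature in pH 8.0, 100 mM Tris. Each compound concentration expressed as 4-MU-equivalent concentration from a six-point 4-MU standard series on each plate.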
HSD17B inhib – blocks hydroxysteroid 17-beta dehydrogenase activity. Q99714. recombinant HSD17B10, NADH fluorescence kinetic. Potency, µM (highest dose often 57.1 µM), for inactives: at the highest dose activity change, negative = inhibition, hits mostly inhibitors. 75,000 tested, 7.6% active;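 further: the protocol describes HADH2 (HSD17B10) and not the HSD17B4 of the title; potency means the concentration at half of the fitted maximal effect; on the % scale 0 is the no-effect control and ±100 the full control effect; nearly all actives have a fitted effect of over 70% in size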
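20 nM HADH2, pH 9.0 Tris/Tween; cpd preinc 15 min RT; start w/ 1 mM NAD+ + 90 uM b-hydroxybutyryl-CoA; kinetic fluor ex360/em450 q30s x 4 min; delta last-first.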
Numbers without * were called inactive; i = inactive; u = inconclusive; x = no result shown; [ ] = remark or other dose. Only some compounds are listed: those with a hit (about 14% of all), similar ones and a draw of the others. Unless noted, the call rests on the fitted dose curve; in most records, active means well fitted curve in the direction sought with a large enough effect; inconclusive means small, poorly fitted or top-dose-only effect, or another doubt; inactive means no such curve, though single readings can be large; an effect the other way counts as inactive or inconclusive.

SMILES | HADH2 inh | AID923 | A350 fluor | CRE-bla Fsk | 4-MU autofl | HSD17B inhib
O=c1n(Cc2ccccc2Cl)c2sc3c(c2c2ncnn12)CCCC3 | 15% | -1% | i | 0.2µM* | i | 8%
Nc1cc(-c2ccccc2)ccc1O | 13µM* | -2% | i | -2% | i | 25µM*
CCOC(=O)N1CCC(NC(=O)c2cc(C(=O)Nc3ccc(OC)c(OC)c3)ccc2CO)CC1 | 13% | 0% | 1.2e-08M* | u | 1.2e-08M* | 14%
C/C(=C\c1cc(C(=O)O)c(C)o1)CO | 0% | 3% | 2.5e-08M* | -6% | 2e-08M* | -3%
CCCCCn1c(CCCNC(=O)CC)nc2ccccc21 | 9% | -1% | x | -11% | x | -6%
O=C(c1ccc(=O)oc1)N1CCCc2ccccc21 | 20µM* | 17% | 2.9e-08M* | 0% | 8.6e-08M* | 25µM*
CC1=C(/C=C\C(=O)O)C(C)(C)CCC1 | 7%[11.4 µM] | 0%[11.5 µM] | i | -7%[7.6 µM] | i | 2%[11.4 µM]
C=CCOn1c(=O)c(C)[n+]([O-])c2ccccc21 | 4%[11.4 µM] | 1% | x | u | x | u
c1csc(-c2nn3c(C4COc5ccccc5O4)nnc3s2)c1 (stereo not drawn) | 1.6µM* | 3% | i | 9% | i | 20µM*
CC1=C(C(=O)OCc2ccccc2)C(C2CC2)NC(=O)N1CCCCCC(=O)O (stereo not drawn) | -7% | 0% | x | 23% | x | -10%
COc1ccc(N(CC(=O)Nc2cc(OC)ccc2OC)S(=O)(=O)c2c(C)nn(C)c2C)cc1 | -6% | 0% | x | 5µM* | x | -2%
CC1CCCN(C/C(O)=C(\C#N)c2nc3ccccc3[nH]2)C1 (stereo not drawn) | 9% | 0% | i | -5% | i | 1%
CC(C)CO/N=C1/C[C@@H](O)[C@@H](O)[C@@H]2[C@@H]3C(=O)N(C(C)(C)C)C(=O)[C@H]3CC[C@H]12 | -6%[11.4 µM] | 2%[11.5 µM] | x | x | x | 5%[11.4 µM]
CCSc1nc2c(c(=O)[nH]c(=O)n2C)n1C/C=C(/C)Cl | -9% | 0% | i | 2.5µM* | i | -5%
CC(C)C(=O)NCCn1ccc2ccccc21 | 6% | -1% | i | -10% | i | 2%
COC(=O)c1ccc(C(NC(=O)OCc2ccccc2)/C(=C/[C@@H](C)C(=O)NCc2nc3ccccc3s2)c2cccnc2)cc1 (stereo partly drawn) | 8% | -1% | x | -18% | x | -2%
COC(=O)c1ccc(C23CC4(C2)[C@H](CN(Cc2ccc(C(F)(F)F)cc2)[C@@H]4c2ccccc2)C3c2ccc(C(F)(F)F)cc2)cc1 (stereo partly drawn) | x | 4% | x | x | x | 16µM*
Cc1nc2scc(-c3ccco3)c2c(=O)n1/N=C/N(C)C | -10% | 0% | i | 14% | i | -20%
CC(=O)Nc1nonc1NC(=O)CSc1nc2ccccc2o1 | 11% | 1% | i | u | i | -8%
O=C(Nc1ccccc1N1CCCC1)c1ccco1 | -11% | 1% | i | -3% | i | 1%
COc1ccc(-c2cc(C(=O)Nc3ccc(C)cc3)no2)cc1 | -2% | 2% | i | u | i | 13µM*
Cc1ccc2cc(C#N)c(N3CCCN(C(=O)C4CCCO4)CC3)nc2c1 (stereo not drawn) | 7% | 10% | 6.4e-07M* | u | 3.8e-07M* | u
CCCN1CCN(c2ncnc3c2nnn3Cc2ccccc2)CC1 | 7% | 2% | i | 7% | i | 2%
COc1ccc(OC)c(S(=O)(=O)N(C)CC(=O)Nc2ccccc2OC)c1 | 15% | 4% | i | -3% | i | 6%
C=C[C@@]1(C)CC(=O)[C@@]2(O)[C@@]3(C)[C@@H](O)CCC(C)(C)[C@@H]3[C@H](OC(=O)CCN(C)C)[C@H](OC(C)=O)[C@@]2(C)O1 | 25% | 0% | x | 0.05µM* | x | -3%
CC(=O)Nc1ccc(NC(=O)Oc2ccccc2)cc1 | -10% | 0% | i | -12% | i | -7%
CCOC(=O)c1cnc2c(C#N)c(C)nn2c1C | 3% | 1% | u | 22% | u | 25µM*
COc1cccc(C(c2sc3ncnn3c2O)N2CCN(C(=O)c3ccco3)CC2)c1 (stereo not drawn) | -28% | -3% | x | 8% | x | 32µM*
COCCN(CC(=O)NCc1ccccc1)C(=O)CCC(=O)Nc1nccs1 | 8% | 0% | i | 1% | i | 4%
